Compound activity: PubChem BioAssay, National Center for Advancing Translational Sciences (NCATS)
CBFb-RUNX1 inh: CBF-beta/RUNX1 interaction disruption; Q01196+Q13951; AlphaScreen CBFb-His/RUNX1-biotin binding, biochemical; Potency, µM (series often up to 59.8 µM), for the others: top-dose activity, negative = inhibition, usual class: inhibitors; 230,000 tested, under 10 active; AID 1477; note: % of control where 0% means no effect
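AlphaScreen binding: CBFb-His and RUNX1-biotin (30 nM each) preincubated 20 min, compound added for 15 min, then nickel and streptavidin beads for 90 min, all at room temperature. Disruption of the interaction by any mechanism counts as activity.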
KCNH2 3.1 inh: KCNH2 3.1 (human) potassium channel inhibition; U2OS KCNH2 3.1, thallium flux FluxOr; stronger effect = lower value; activity change, % (tested at about 1.8 µM); actives 0.95% (n = 340,000);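 active = maximum activity change below -70%; inconclusive = maximum activity change from -70% to -50%; inactive = maximum activity change above -50%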;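 note: thallium influx rate constant from kinetic fluorescence after stimulation buffer; % is set by controls: 0 for no effect and ±100 for the full control effect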
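Normalized rate constant (relative to positive and negative DMSO controls) derived from a 2 min kinetic fluorescence read after stimulation; U2OS cells expressing the 3.1 isoform via virus at 1.77 x 10^8 /mL.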
KCNH2 WT inh: inhibitors of human wildtype KCNH2 potassium channel | U2OS, BacMam KCNH2, thallium flux FluxOr; stronger effect = lower value | activity change, % at 1.84 µM | actives 0.37% (n = 340,000);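 active = maximum activity change below -70%; inconclusive = maximum activity change between -70% and -50%; inactive = maximum activity change above -50%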; note: % is set by controls: 0 for no effect and ±100 for the full control effect
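U2OS cells were transduced with wild-type KCNH2 virus (2.03 x 10^8 / mL) for 4 h at room temperature, then cultured overnight at 37 C. Thallium flux was read with FluxOr dye. Rate constants were normalized to DMSO controls.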
MBNL1 CUG block: inhibitors of human MBNL1 binding to CUG repeat RNA; actives 0.036% (n = 280,000); TR-FRET MBNL1-His/biotin-(CUG)12 binding, 665/545 ratio; Q9NR56; Potency, µM (highest dose often 57.5 µM), for inactives: top-dose activity change, negative = inhibition, hits mostly inhibitors; active = well fitted inhibition curve with a large enough effect in the signal ratio, with a control signal flat, not every such curve was filed as active; inconclusive = small, poorly fitted or top-dose-only effect, or effect the other way, or a change in a side signal; inactive = no such curve, though single readings can be large or run the other way; the % refers to the signal ratio; note: potency is the fitted concentration of half-maximal effect; % is set by controls: 0 for no effect and ±100 for the full control effect
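Compound titration spanned 92 nM–58 uM against the MBNL1-His/biotin-(CUG)12 complex. After 60 min at room temperature with 5 nM streptavidin-XL665 and 0.055 ng/ul terbium anti-His, ratiometric 665/545 nm emission (Ex 340 nm) normalized to controls.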
PLK1 PBD block: inhibitors of human PLK1 polo-box domain binding | P53350 | Plk1 PBD binding of FITC phosphopeptide, fluorescence polarization | Potency, µM, for the others: max response, negative = inhibition, most hits filed as inhibitors | actives 2.8% (n = 360,000) | AID 720504; note: potency is the fitted concentration of half-maximal effect; series mostly up to about 57 µM; % is set by controls: 0 for no effect and ±100 for the full control effect; nearly all actives have a fitted effect of over 65% in size
VDR inhibitor: vitamin D3 receptor (human) inhibition; P11473; VDR-SRC2-3 peptide fluorescence polarization, 2 h; Potency, µM, inactives show max response, negative = inhibition, usual class: inhibitors; actives 0.93% (n = 400,000); AID 504847; note: potency is the fitted concentration of half-maximal effect; % is set by controls: 0 for no effect and ±100 for the full control effect
Target sequence (P11473 whole entry, looked up): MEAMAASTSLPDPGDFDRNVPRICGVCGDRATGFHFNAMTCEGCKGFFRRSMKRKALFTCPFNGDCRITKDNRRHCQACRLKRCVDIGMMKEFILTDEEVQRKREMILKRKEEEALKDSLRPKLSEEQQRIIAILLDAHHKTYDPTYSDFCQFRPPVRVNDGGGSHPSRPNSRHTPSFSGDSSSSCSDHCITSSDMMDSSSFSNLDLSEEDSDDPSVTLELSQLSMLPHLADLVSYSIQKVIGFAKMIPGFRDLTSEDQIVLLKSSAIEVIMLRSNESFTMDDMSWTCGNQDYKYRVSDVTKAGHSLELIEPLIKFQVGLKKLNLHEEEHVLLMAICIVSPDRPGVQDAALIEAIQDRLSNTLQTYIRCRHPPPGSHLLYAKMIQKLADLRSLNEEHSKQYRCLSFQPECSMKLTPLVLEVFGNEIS
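Reagent solutions, kept cold and dark, are dispensed first; compounds are then pinned in at 23 nl, plates briefly spun, and incubated 2 h at ambient temperature. Inhibition of VDR–SRC2-3 peptide binding is read by fluorescence polarization.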
An asterisk follows results filed as active. This is a sample that favours compounds with a hit; in the whole collection about 3.8% have one here. Unless noted, calls come from the whole dose curve; as a rule, active = well fitted curve in the direction sought with a large enough effect; inconclusive = small, poorly fitted or top-dose-only effect, or another doubt; inactive = no such curve, though single readings can be large; an effect the other way counts as inactive or inconclusive.

How did CC(C)NOC(=O)c1ccc(Cl)cc1 do in these assays?
CBFb-RUNX1 inh: 5%; KCNH2 3.1 inh: -1; KCNH2 WT inh: -8; MBNL1 CUG block: -13%; PLK1 PBD block: 30µM*; VDR inhibitor: -12%

How did O=C1c2cccnc2C(=O)N1C1CCCCC1 do in these assays?
CBFb-RUNX1 inh: -4%; KCNH2 3.1 inh: -30; KCNH2 WT inh: -26; MBNL1 CUG block: inconclusive; PLK1 PBD block: -5%; VDR inhibitor: -6%

Results for CC1(C)CC(=O)C2=C(C1)N=C1SCCC(=O)N1C2c1ccccc1 (stereo unspecified) ?
CBFb-RUNX1 inh: -3%; KCNH2 3.1 inh: -71*; KCNH2 WT inh: -12; MBNL1 CUG block: inconclusive; PLK1 PBD block: -12%; VDR inhibitor: inconclusive

What do the screens show for `COc1ccc2c(=O)c(C)c(-c3ccccc3)oc2c1CN(C)C`?
VDR inhibitor: 3%

How did Fc1ccc(Cn2c(-c3cccc(Br)c3)nc3ccccc32)cc1 do in these assays?
VDR inhibitor: 0%

How did CCOC(=O)c1cc(OC(=O)c2ccccc2F)n(-c2ccccc2)n1 do in these assays?
VDR inhibitor: 2%

What do the screens show for `CN(C)/C=C1\C(=O)ON=C1c1ccccc1`?
CBFb-RUNX1 inh: 10%; KCNH2 3.1 inh: -9; KCNH2 WT inh: -12; PLK1 PBD block: -7%; VDR inhibitor: -18%

What do the screens show for `CC1=CC(=O)C(C(C)C)=C/C1=N/OC(=O)c1cccc([N+](=O)[O-])c1`?
CBFb-RUNX1 inh: -6%; KCNH2 3.1 inh: 10; KCNH2 WT inh: -29; MBNL1 CUG block: inconclusive; PLK1 PBD block: 3.8µM*; VDR inhibitor: -6%

Results for FC(F)(F)c1nc2nc(Cl)c(Cl)nc2[nH]1 ?
KCNH2 3.1 inh: -71*; KCNH2 WT inh: 17; PLK1 PBD block: -2%

How did CCOc1ccc(C(=O)c2cn(CC(=O)Nc3ccc(C)c(C)c3)c3ccc(OCC)cc3c2=O)cc1 do in these assays?
VDR inhibitor: -5%

How did COc1cc(OC)c2c(-c3cccc(/C=C/c4ccc(F)cc4)c3)cc(=O)oc2c1 do in these assays?
CBFb-RUNX1 inh: -2%; KCNH2 3.1 inh: -19; KCNH2 WT inh: -153*; PLK1 PBD block: 3%; VDR inhibitor: -2%

How did CCNC(=S)Nc1ccc(OCc2nc3ccccc3s2)cc1 do in these assays?
KCNH2 3.1 inh: 1; KCNH2 WT inh: -4; MBNL1 CUG block: 4%; PLK1 PBD block: 9.5µM*; VDR inhibitor: 71µM*

How did CCOC(=O)C1CCCN(C(=O)Cc2ccc(C)cc2)C1 (stereo unspecified) do in these assays?
CBFb-RUNX1 inh: -2%; KCNH2 3.1 inh: 2; KCNH2 WT inh: -4; MBNL1 CUG block: -6%; PLK1 PBD block: 27µM*; VDR inhibitor: 4%

How did Nc1ccccc1Oc1ccccc1 do in these assays?
CBFb-RUNX1 inh: 19%; VDR inhibitor: inconclusive

Results for O=C(CSc1n[nH]c(-c2ccccc2Cl)n1)N1CCN(c2ccc(F)cc2)CC1 ?
VDR inhibitor: 11%

Results for Cc1ncc(C[n+]2ccc(C)c(C)c2)c(N)n1 ?
KCNH2 3.1 inh: 11; KCNH2 WT inh: -2; PLK1 PBD block: -5%; VDR inhibitor: -3%

Results for COc1cc(CNCc2ccccn2)ccc1OCc1ccc(Cl)cc1Cl ?
CBFb-RUNX1 inh: inconclusive; KCNH2 3.1 inh: inconclusive; KCNH2 WT inh: 1; MBNL1 CUG block: -4%; PLK1 PBD block: -2%; VDR inhibitor: 9%

Results for O=c1cc(CSc2nnc3ccccn23)c2c(ccc3ccccc32)o1 ?
CBFb-RUNX1 inh: 2%; KCNH2 3.1 inh: 4; KCNH2 WT inh: -1; MBNL1 CUG block: inconclusive; PLK1 PBD block: 42µM*; VDR inhibitor: -11%

Results for CCOc1ccc(CC(=O)NCCc2csc(-c3ccc(Cl)cc3)n2)cc1 ?
VDR inhibitor: 4%

What do the screens show for `CC1CCN(S(=O)(=O)N2CCCC(C(=O)NCc3ccc(F)cc3)C2)CC1` (stereo unspecified)?
KCNH2 3.1 inh: 0; KCNH2 WT inh: -7; MBNL1 CUG block: -12%; PLK1 PBD block: 27µM*; VDR inhibitor: 79µM*

Results for CCc1nc(SCC(=O)c2cccc([N+](=O)[O-])c2)n[nH]1 ?
CBFb-RUNX1 inh: -3%; KCNH2 3.1 inh: 0; KCNH2 WT inh: 6; PLK1 PBD block: -3%; VDR inhibitor: 50µM*

How did CCn1cc(C(=O)NCCc2ccc(OC)c(OC)c2)c(=O)c2cc(S(=O)(=O)N3CCC(C)CC3)ccc21 do in these assays?
VDR inhibitor: 1%

How did O=C(Oc1ccc(C(=S)N2CCOCC2)cc1)c1ccccc1F do in these assays?
KCNH2 3.1 inh: -5; KCNH2 WT inh: 9; MBNL1 CUG block: -5%; PLK1 PBD block: 21µM*; VDR inhibitor: inconclusive

Results for COC(=O)c1ccccc1NC(=O)c1nn(C)c2c1COc1ccccc1-2 ?
VDR inhibitor: 1%

How did CCOc1ccc(N(CC)S(=O)(=O)N2CCCC(C(=O)Nc3cc(Cl)ccc3C)C2)cc1 (stereo unspecified) do in these assays?
VDR inhibitor: 8%

What do the screens show for `O=C(Nc1nnc(C2CCCCC2)s1)C1CC(=O)N(c2ccc(F)cc2)C1` (stereo unspecified)?
KCNH2 3.1 inh: -1; KCNH2 WT inh: -4; MBNL1 CUG block: -2%; PLK1 PBD block: -6%; VDR inhibitor: -9%

How did COC(=O)c1cc(C#N)c(NCc2ccccc2)nc1C do in these assays?
CBFb-RUNX1 inh: -3%; KCNH2 3.1 inh: 3; KCNH2 WT inh: 5; MBNL1 CUG block: -2%; PLK1 PBD block: 3.4µM*; VDR inhibitor: inconclusive

How did CCc1cc2c3c(c(=O)oc2cc1OCC(=O)OC)CCCC3 do in these assays?
KCNH2 3.1 inh: -100*; KCNH2 WT inh: 0; MBNL1 CUG block: -3%; PLK1 PBD block: -4%; VDR inhibitor: -5%

What do the screens show for `Cc1cccc(OCC(=O)OCC(=O)Nc2sccc2C(N)=O)c1`?
KCNH2 3.1 inh: 10; KCNH2 WT inh: -1; PLK1 PBD block: -4%; VDR inhibitor: 27%

What do the screens show for `CCC(CC)c1nn2c(=O)cc(COc3ccc(NC(=O)c4cccc(Cl)c4)cc3)nc2s1`?
VDR inhibitor: -4%

What do the screens show for `CSc1nnc2c3c4c(sc3nc(-n3nc(C)cc3C)n12)COC(C)(C)C4`?
CBFb-RUNX1 inh: 1%; KCNH2 3.1 inh: -3; KCNH2 WT inh: -4; MBNL1 CUG block: 10%; PLK1 PBD block: 3.4µM*; VDR inhibitor: inconclusive

How did COc1cc(NS(=O)(=O)c2ccc(NC(=S)NC(=O)c3sc4cc(F)ccc4c3Cl)cc2)nc(OC)n1 do in these assays?
CBFb-RUNX1 inh: -5%; KCNH2 3.1 inh: -4; KCNH2 WT inh: 12; MBNL1 CUG block: -13%; PLK1 PBD block: 27µM*; VDR inhibitor: inconclusive
